# Values joined by “and” are separate entries in the source; they are usually repeats but may differ in a detail not shown here. Equal entries are not always repeated. Compounds without any hit were thinned out: in the full panel of roughly 83,000, 20% have a hit.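 In brief: 96-well plates, 48 h treatment, single concentration, percent growth endpoint.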 Unmarked numbers belong to inactive results. Active and inactive are the calls of the source. The calls were made as follows: active = growth percent below 10; inactive = the rest.
# Tested on: MDA-MB-468 breast
# Experiment: NCI-60 one-dose screen, 48 h (100 = growth as untreated, 0 = no growth, -100 = all killed)
# Conditions: 10 µM unless noted
row,SMILES,growth
1,COc1c(O)cc2oc3cc(O[C@@H]4OC(C)[C@@H](O)[C@H](O)C4O)c(CC=C(C)C)c(O)c3c(=O)c2c1CC=C(C)C (stereo not given in full),82.5%
2,CC(C)CCSc1nc(NNC(N)=O)c(C#N)c(-c2ccccc2)n1,108%
3,CNC(=O)c1cc(Oc2ccc3c(c2)sc2nc(-c4ccc(OC)cc4)cn23)ccn1,16.8%
4,COc1cccc(/C=C2\Oc3cc(OCCN4CCCC4)ccc3C2=O)c1,82.8%
5,CN(C)c1ccc2cc(-c3ccccc3F)c(N)nc2c1,25.6%
6,NC(Cc1c[nH]c2ccccc12)C(=O)O (stereo not given),110% and 112%
7,COc1cccc(-c2nn(-c3ccccc3)cc2-c2ccnc(NCCNC(=O)Nc3ccccc3)c2)c1,49.7%
8,CCOC(=O)CSc1nc2sc3c(c2c(=O)n1-c1ccccc1)CCCCC3,122%
9,Cc1nc2c(=O)[nH]c(=S)[nH]c2[nH]c1=O,107% and 111%
10,CN(C)C(=O)OCc1nc2c(N3CCOCC3)nc(-c3ccccc3)nc2n1C,-61.1% (active)
11,CCNc1nnc(COc2ccc(CNC(=O)CCCC/C=C/C(C)C)cc2OC)o1,104%
12,COc1cc2cc(Oc3ccc(NC(=O)Nc4ccc(C(F)(F)F)cc4)cc3)c(C)nc2cc1OC,40.1%
13,CCCCN(CCCC)C(=N)c1ccnc2ccccc12,117%
14,CC(=O)Nc1cccc(-n2cnc3cc(-c4ccc(O)cc4)ccc32)c1,-0.935% (active)
15,COC(=O)c1nc(=S)[nH]c(C(=O)OC)c1C(=O)c1ccccn1,19.3%
16,CCN(CC)CCC(CNc1ccnc2cc(Cl)ccc12)c1ccc(Cl)cc1 (stereo not given),-86.6% (active)
17,O=[N+]([O-])c1ccc(S(=O)(=O)N2CCN(c3ccnc4cc(Cl)ccc34)CC2)c([N+](=O)[O-])c1,82.7%
18,COC(=O)c1n[nH]c2ccc3nc(-c4cn[nH]c4C(F)(F)F)c4c(c3c12)CCCC4,73.8%
19,C1=C(c2ccccc2)c2ccccc2C1,100%
20,Fc1ccc(Nc2nc(NCCNc3ccnc4cc(Cl)ccc34)nc(N3CCOCC3)n2)cc1,16.7%

row,SMILES,growth
1,Clc1nccc2c(-c3csc(-c4c[nH]c5ccccc45)n3)c[nH]c12,29.2%
2,COc1ccc2c(c1)Nc1ccccc1S2,104%
3,CCNC(=O)Oc1ccc[nH]c1=O,86.9%
4,COc1ccccc1OC(=O)Oc1ccccc1OC,106% and 119%
5,Cn1ccnc1C(=O)/C=C/c1ccc(CNC(=O)c2ccc(S(F)(F)(F)(F)F)cc2)cc1,23.3%
6,Cc1cn(C)cn1,112%
7,CCOC(=O)c1c(NCC(=O)Nc2cccc([N+](=O)[O-])c2)sc(C(C)=O)c1C,-22.5% (active)
8,COc1ccc(C(=NNS(=O)(=O)c2ccc(C)cc2)c2ccccc2)cc1OC,103%
9,CN(C)C(=S)Sc1ccc([N+](=O)[O-])cc1[N+](=O)[O-],-78.7% (active)
10,Cc1cccc2nnc(-c3ccccc3)n12,106%
11,CC12OC(CC(O)C1O)n1c3ccccc3c3c4c(c5c6ccccc6n2c5c31)C(=O)N(CCN1CCOCC1)C4=O (stereo not given),-30.4% (active)
12,Nc1cccc2c(=S)c3ccccc3[nH]c12,86.1%
13,CCOC(=O)C1=C(C)N=C2SC=C(c3ccccc3)N2[C@H]1c1cn[nH]c1-c1ccc(Cl)cc1,22.4%
14,COC(=O)c1cc(-c2ccc(C)cc2)n(C(=O)CSc2nc3sc(C(N)=O)c(C)c3c(=O)n2Cc2ccccc2)n1,107%
15,N#CSc1cc(S(N)(=O)=O)ccc1N,105%
16,CCCNc1nc2ccccc2c2c1S(=O)(=O)c1ccc(Cl)cc1C2=O,3.32% (active)
17,CCn1cc(C(=O)NN=C2CCCCCC2)c(=O)c2ccc(C)nc21,85.9%
18,COc1cccc(-c2nn(-c3ccccc3)cc2-c2ccnc(NCCNC(=O)Nc3cccc(C(F)(F)F)c3)c2)c1,15.5%
19,C[C@H]1[C@H]2[C@H]3CC[C@@H]4[C@@]5(C)CC[C@H](O)C(C)(C)[C@@H]5CC[C@@]4(C)[C@]3(C)CC[C@]23CO[C@]1(C)[C@@H](C(=O)/C=C\c1cccnc1)C3,20.5%
20,COc1cc(-c2nn(-c3ccc(NC(=O)Nc4ccc(Cl)c(C(F)(F)F)c4)cc3)cc2-c2ccncc2)ccc1Cl,-13.2% (active)

# — PubChem BioAssay (NCI)
